Among all 47,000 compounds or so, about 200 (0.43%) were called active. Not shown: some 1% with an inconclusive outcome.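 Rule for the calls: active = inhibition of aggregate fluorescence above about 70%, also judged a hit by eye on the cell image (limit read from the data, passing the limit was not always enough); inconclusive = no rule stated for this call; inactive = not judged a hit on image review.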 Only a selection was taken, and actives are over-represented in it overall.
assay: clearance of mutant huntingtin inclusions, primary screen, imaging, HeLa Exon1htt(103Q)mCFP, confocal imaging (AID 853); details: aggregate imaging, at 1.5 µM; fraction fluorescence in grains: measured here: aggregate grain fluorescence fraction, stronger effect = lower value; inhibition: stronger effect = higher value, zero = plate's median compound well;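 note: cells exposed to compound for three days before fixation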

SMILES | fraction fluorescence in grains | inhibition
CCOc1ccc(N=Cc2c(O)n(-c3cccc(C)n3)c(=O)c3ccccc23)cc1 | 45.9 | -5.8% (inactive)
COc1ccc(CCN2CNc3c(c(=O)n(C)c(=O)n3C)C2)cc1OC | 63.1 | -203% (inactive)
ONC(=Nc1ccc(Cl)cc1)c1ccccc1Cl | 37.5 | 2.4% (inactive)
CCSC(C)CC1C/C(=N/O)c2c(C)noc2C1 (centres undefined) | 43.5 | -15.9% (inactive)
Cc1nnc(OCC(=O)NCCC2=CCCCC2)c2ccccc12 | 30.6 | 19% (inactive)
CCCCCN1CC(O)=C(c2nc(-c3ccc(Cl)cc3)cs2)C1=N | 36.3 | 8.6% (inactive)
COCCN(C(=O)c1ccco1)c1nnc(-c2ccc(OC)cc2)s1 | 39.8 | -2.8% (inactive)
Cc1ccc(-n2ccc(=O)c(C(=O)O)n2)cc1 | 23.5 | 0.4% (inactive)
Cc1cc(Oc2ccccc2)nc(N2CCOCC2)n1 | 29.1 | 5.3% (inactive)
COc1ccccc1-c1nnc(SCC(=O)Nc2ccccc2)o1 | 4.28 | 73.5% (active)
COc1ccc(C(CNC(=O)c2cccnc2SC)N2CCOCC2)cc1 (centres undefined) | 16.3 | 9.2% (inactive)
CCN1C(=O)/C(=C2/Sc3ccc(OC)cc3N2C)SC1=Nc1ccc(C)cc1 | 17.9 | -1.7% (inactive)
COc1nc(NC2CCCCC2)nc(N2CCCCCC2)n1 | 7.28 | 62.7% (inactive)
COc1cccc2c(=O)n(CC(=O)N3CCCCCC3)ccc12 | 40.9 | -22% (inactive)
CCn1c(CNC(=O)c2ccccc2)nnc1SCC(=O)N1CCN(c2ccccc2)CC1 | 10.5 | 45.3% (inactive)
CCC(c1nnnn1Cc1ccco1)N(Cc1cc2cc(OC)ccc2[nH]c1=O)C1CCCCC1 (centres undefined) | 12.1 | 36.8% (inactive)
CCOc1nc(NCCN2CCOCC2)nc(Nc2ccc(C)cc2)n1 | 42.7 | -6.3% (inactive)
CC(=O)N1CCN(c2cccc(C)c2C)CC1 | 46.1 | -25.4% (inactive)
O=C(c1ccccc1)c1cc(-c2ccccn2)c(N2CCOCC2)s1 | 30.5 | 22% (inactive)
O=C(C(NS(=O)(=O)c1cccc2nsnc12)c1ccccc1)N1CCN(c2ccccn2)CC1 (centres undefined) | 32.5 | 12.4% (inactive)
Cc1ccc(-c2cnc(NC(=O)CCC(=O)N(C)Cc3ccccc3)n2C)cc1 | 44.1 | -11.1% (inactive)
Clc1ccccc1-c1cc(COc2ccc3ccccc3c2)no1 | 33.9 | 11.8% (inactive)

SMILES | fraction fluorescence in grains | inhibition
CCCCOc1ccc(NC(=O)CSCC(=O)OCC)cc1 | 53.3 | -31.6% (inactive)
CC(=O)Nc1ccc(OCC(O)CN2CCN(c3ccccc3Cl)CC2)cc1 (centres undefined) | 27.5 | -41.1% (inactive)
CCCc1nc2ccccc2c(C(=O)OCc2nnc(-c3cc(OC)c(OC)c(OC)c3)o2)c1CC | 19.4 | -8% (inactive)
Cc1ccc(C2NC(=S)NC3=C2N2CCC3CC2)cc1 (centres undefined) | 27.5 | 36.7% (inactive)
O=c1[nH]c(=O)n(Cc2ccco2)c2c1C(C(F)(F)F)(C(F)(F)F)N=C(c1ccco1)N2 | 27 | 36.4% (inactive)
CCC(=O)Nc1nc2ccccc2n1Cc1ccccc1C | 32.9 | 4.8% (inactive)
COc1ccc(C(=O)NC(=S)Nc2ccccc2N2CCN(S(C)(=O)=O)CC2)cc1OC | 62.3 | -41.7% (inactive)
Cc1ccc(-n2nc3c(c2NC(=O)CCC2CCCCC2)CS(=O)C3)cc1 (centres undefined) | 38.7 | 17.6% (inactive)
Cc1cc(Cl)c(S(=O)(=O)N(C)C)cc1OCC(N)=O | 20.5 | -7.1% (inactive)
COC(=O)C1C(=O)NCC1c1ccc(OC)cc1 (centres undefined) | 12 | 35.5% (inactive)
CCn1c(O)c2ccc(C(=O)N=NC(=O)c3cccnc3)cc2c1O | 37.7 | -25.3% (inactive)
CCC(=O)c1ccc(OCC(O)CN2CCN(c3cccc(C(F)(F)F)c3)CC2)cc1 (centres undefined) | 27.8 | -52.7% (inactive)
Cc1ccc(C(=O)N/C(=C/C=C/c2ccccc2)C(=O)NCc2ccco2)cc1 | 45.3 | -47.5% (inactive)
Cc1cc(OCCN2CCCC2)ccc1C(C)C | 38.3 | -2.5% (inactive)
O=c1[nH]c2c(c(=O)n1Cc1ccccc1)CCC2 | 13.3 | 28.6% (inactive)
CCC(c1nnnn1Cc1ccco1)N(CCc1ccccc1)Cc1cc2ccc(OC)cc2[nH]c1=O (centres undefined) | 19.4 | 46.6% (inactive)
CCOc1ccc(N(CC(=O)NC2CCCCCC2)S(=O)(=O)c2c(C)[nH]c(=O)[nH]c2=O)cc1 | 41.2 | -15.2% (inactive)
CCOC(=O)c1cnc(SC)nc1Sc1ccc(Cl)cc1Cl | 27.6 | -31% (inactive)
COc1ccc(Oc2coc3cc(OC(=O)c4cncc(Br)c4)ccc3c2=O)cc1 | 38.8 | 10.3% (inactive)
Cc1c(NC(=O)c2cc(-c3ccc(Cl)s3)nc3ccccc23)c(=O)n(-c2ccccc2)n1C | 26.1 | 21.8% (inactive)
Cc1ccc(NC(=O)CSCC(=O)N2CCOCC2)cc1 | 29.1 | -41.8% (inactive)
O=C(NC1(C(F)(F)F)NC(=O)N(Cc2cccnc2)C1=O)c1ccccc1Cl (centres undefined) | 32.6 | 13.2% (inactive)

SMILES | fraction fluorescence in grains | inhibition
COc1ccc(CNC(=O)CCn2cccc2)cc1 | 29.6 | -25.4% (inactive)
Cc1nnc(SCC(=O)N2CCN(c3ccccc3)CC2)n1-c1ccccc1 | 45.5 | -15% (inactive)
COc1cccc(OC)c1C(=O)Nc1ccc(N2CCCCC2)cc1 | 19.3 | 18.4% (inactive)
Cc1ccc(CCN2CC(C(=O)O)CC2=O)cc1 (centres undefined) | 14.7 | 30.2% (inactive)
O=C(NCCSCc1ccccc1)c1ccc(Cl)c(S(=O)(=O)N2CCOCC2)c1 | 25.6 | -28.1% (inactive)
CCN(CC)CCN1C(=O)C(=O)/C(=C(/O)c2cnn(-c3ccccc3)c2C)C1c1cccs1 (centres undefined) | 54.5 | -25.7% (inactive)
CC(=O)NC(C)c1nc2ccccc2n1Cc1ccccc1F (centres undefined) | 3.88 | 76.4% (active)
C=CCC(NCc1ccco1)c1ccc(OC)cc1 (centres undefined) | 62.5 | -55.5% (inactive)
CCN(CC)CCNc1ccc(Cl)cc1[N+](=O)[O-] | 50.4 | -31% (inactive)
Cc1noc(COc2ccccc2OCc2onc(C)c2Cl)c1Cl | 24.8 | -49.4% (inactive)
NC1=NC(=O)C2(COC(c3ccccc3Cl)OC2)S1 (centres undefined) | 13.6 | 19.2% (inactive)
Cc1cc(C)nc(SCc2ccccc2C#N)n1 | 35.4 | -3.8% (inactive)
CCOC(=O)C1CCN(Cc2coc3ccc(Cl)cc3c2=O)CC1 | 22.3 | -15.2% (inactive)
O=C(Oc1ccc([N+](=O)[O-])cc1)c1ccc2ccccc2n1 | 23.8 | 33% (inactive)
Cc1cc(C)cc(OCc2nnc(SCC(=O)Nc3ccccc3)o2)c1 | 15 | 15.8% (inactive)
CCc1c(O)cc2n(c1=O)-c1ccccc1C2(C)C | 27.7 | -37.8% (inactive)
Cc1nnc(SCC(=O)NCCOc2ccc(Cl)cc2)n1-c1ccccc1 | 36.3 | 2.1% (inactive)
O=C(c1ccc2c(c1)OCO2)N1CCOCC1 | 22 | -3.2% (inactive)
Cc1cc2cc3c(cc2nc1SCC(=O)Nc1c(C)cccc1C)CCC3 | 26.1 | 30.7% (inactive)
CCC(c1nnnn1Cc1ccccc1)N(Cc1cc2cc(OC)ccc2[nH]c1=O)CC1CCCO1 (centres undefined) | 3.01 | 83.8% (active)
c1ccc(-c2noc(-c3cccs3)n2)nc1 | 20.2 | -19.7% (inactive)
CSCC[C@H](NC(=O)NCCc1ccc(F)cc1)C(=O)O | 15.6 | 18.4% (inactive)

SMILES | fraction fluorescence in grains | inhibition
Cc1nc(NC2=NC(C(=O)Nc3ccc(Cl)cc3)CC(=O)N2)nc2ccccc12 (centres undefined) | 22.8 | 22.1% (inactive)
O=C1/C(=C\Nc2ccccc2)CCN1c1ncccn1 | 25.9 | 18.4% (inactive)
Cc1cc(C)n(-c2c(F)c(F)c(COC(=O)c3ccccc3)c(F)c2F)n1 | 25.1 | -56.6% (inactive)
O=c1c2ccccc2nc2n1C(CSCc1ccccc1)CS2 (centres undefined) | 35.3 | 8.1% (inactive)
COc1ccc(-n2c(SCC(=O)NCc3cccs3)nnc2-c2ccoc2C)cc1 | 22.6 | 33.8% (inactive)
COC(=O)c1nc2ccccc2s1 | 22.8 | -27.8% (inactive)
Cn1ccs/c1=N\S(=O)(=O)c1ccc(C(C)(C)C)cc1 | 37.7 | 0.2% (inactive)
Cc1cccc(N2CCN(C(=O)CN(C)S(=O)(=O)c3ccc4c(c3)CCC(=O)N4)CC2)c1C | 43.8 | -18.5% (inactive)
C=CCn1c(C(C)NC(=O)CC)nc2ccccc21 (centres undefined) | 34.1 | -61.6% (inactive)
Cn1c(SCC(=O)N2CCOCC2)nnc1-c1ccc(NC(=O)c2ccccc2F)cc1 | 22.6 | -25.1% (inactive)
Cn1c(CO)cnc1SCc1ccccc1 | 10.9 | 71.7% (active)
CC12c3ccccc3C(c3ccccc31)C1C(=O)N(Cc3cccnc3)C(=O)C12 (centres undefined) | 12 | 60.9% (inactive)
Cc1ccn(C(CC(=O)c2ccc(Br)cc2)C(=O)O)n1 (centres undefined) | 10.2 | 68.3% (inactive)
CCCCCCNC(=O)CSc1nccn1Cc1ccccc1 | 18.3 | 7.5% (inactive)
Cc1ccc(S(=O)(=O)N2CC(=O)Nc3ccccc32)cc1C | 33.9 | 11.1% (inactive)
CCOc1ccc(NC(=O)CCC(=O)n2nc(C)cc2C)cc1 | 4 | 79.1% (active)
COc1ccc(C(=O)NCCc2ccc(S(N)(=O)=O)cc2)cc1OC | 43.5 | -18.4% (inactive)
CCOC(=O)c1cnc(SCC(=O)Nc2ccccc2C(=O)OC)nc1N | 20.5 | -16.8% (inactive)
CSc1ccc(-c2c(C#N)c(N)nc3c2c(C)nn3-c2ccccc2)cc1 | 47.5 | -12.6% (inactive)
CCCC(=O)N1CCc2[nH]c3ccccc3c2C1 | 26.6 | 21.6% (inactive)
CC1(C)CC(=O)C(C=NCCN2CCN(C(=S)Nc3cccc(Cl)c3)CC2)=C(O)C1 | 25.7 | 12.3% (inactive)
